# Screens deposited in PubChem BioAssay by Sanford-Burnham Center for Chemical Genomics.
# H9c2 TAG inh – inhibitors of triacylglycerol accumulation, primary screen, cell-based, uHTS, fluorescence, H9c2; hit rate 0.66% among 230,000; inhibition, % at 12.5 µM; H9c2 cells, Nile Red lipid (TAG) fluorescence; cells loaded with 200 µM oleic acid;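 active = pattern-corrected inhibition of lipid staining of at least 50% with the nuclear-stain viability signal not falling by more than 50%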;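 note: 0% = DMSO wells and 100% = triacsin C control wells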
# Cardio protect – cardioprotection against H2O2-induced cell death, primary screen, uHTS, H9c2 cells, ATPLite luminescence | protection from H2O2 cell death, % at 20 µM | AID 588492, 2011 | H9c2 cardiomyocytes, H2O2 injury protection, 2 h | hit rate 0.63% among 360,000;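 active = compounds giving at least 50% protection of heart cells from peroxide-induced death in the single-dose screen, raw or plate-pattern-corrected value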;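 note: 0% = DMSO wells with peroxide and 100% = DMSO wells without peroxide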
# CRFR2-BP antag – antagonists of CRF-BP/CRF-R2 complex, primary screen, cell-based, HEK293, calcium dye fluorescence, uHTS. inhibition, % at 11.8 µM. hit rate 0.59% among 350,000. CRF-induced calcium fluorescence;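 active = inhibition of the ligand-induced calcium signal above about 50% at the single tested concentration, limit read from the data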
# hiPSC survival – enhancers of single-cell hiPSC survival, primary screen, ATPlite luminescence | 100% = ROCK inhibitor wells, 0% = DMSO | survival enhancement, % at 20 µM | hit rate 0.044% among 360,000; in the data active = survival enhancement above about 18%;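 note: cells exposed to compounds for 16 hours before the ATP read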
# SKN-1 block – suppressors of acrylamide-induced Pgst-4::GFP reporter in worms, primary screen, SKN-1 inhibitor project, whole organism, uHTS, GFP/RFP fluorescence ratio, strain VP596. inhibition, % at 21.8 µM. C. elegans VP596 Pgst-4::GFP/RFP ratio, 24 h. hit rate 0.49% among 360,000;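 active = interference check ratio from 0.5 to 1.5 plus GFP to RFP signal ratio inhibition reaching or exceeding a fixed threshold, cut at about 30% in these data, passing the limit was not always enough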
# CRFBP-R2 agonist – agonists of CRF-BP/CRF-R2 complex, primary screen, cell-based, HEK293, calcium dye fluorescence, uHTS; CRF-binding protein / CRF receptor 2 complex (human); calcium dye fluorescence (FLIPR); percent of saturating CRF peptide response; activation, % at 13.2 µM; hit rate 0.46% among 350,000; AID 588473, 2011;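 active = activation of at least 50%, plus an integration ratio under a set limit after plate pattern correction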;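 note: plate controls were neutral control wells without compound for no effect and CRF at EC100 for full effect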
# H9c2 TAG conf – triacylglycerol accumulation inhibitors, retest, confirmation, cell-based, single concentration, Nile Red fluorescence, H9c2; shares compounds with H9c2 TAG inh; H9c2 lipid accumulation; cells loaded with 200 µM oleic acid; inhibition, % at 12.5 µM; hit rate 71% among 990;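 active = mean inhibition across replicates of 40% or more; inactive = mean inhibition below 40%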;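 note: plate controls were DMSO only wells for no effect and Triacsin C treated wells for full effect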
# An asterisk follows results filed as active; . = no result shown. An excerpt weighted towards active compounds, which were near 2.5% of everything screened.
SMILES,H9c2 TAG inh,Cardio protect,CRFR2-BP antag,hiPSC survival,SKN-1 block,CRFBP-R2 agonist,H9c2 TAG conf
Cc1cc(N/N=C/c2ccc(F)cc2)nc(-n2nc(C)cc2C)n1,57*,28,-34,-1,-10,-6,53*
CCOc1cc(NC(=O)c2ccco2)c(OCC)cc1NC(=O)c1cc(OC)c(OC)c(OC)c1,23,15,-12,0,-3,-1,.
C#CCN(C[C@H]1[C@H](OC(=O)NCCCCCC)[C@H](OC(=O)NCCCCCC)C[C@@H](C(=O)OC)[C@H]1C(=O)OC)S(=O)(=O)c1ccc(C)cc1,80*,-12,-1,-4,-6,8,88*
O=C(Nc1cccnc1)c1cc(-c2ccc(Cl)c(Cl)c2)on1,.,-6,1,0,3,0,.
CC1(C)CC(=O)C2=C(C1)NC(SCC(=O)Nc1ccccc1)=C(C#N)C21CCCCC1,58*,-21,-8,3,6,2,31
CCOc1cc(C(=O)N/N=C/c2cn(-c3ccccc3)nc2-c2cc3ccccc3o2)cc(OCC)c1OCC,59*,0,1,0,4,2,63*
c1ccc(-c2nc(N3CCCCCC3)c3ccccc3n2)nc1,0,24,-4,-2,10,-3,.
O[C@H]1CN(CC2CCCCC2)[C@@H](c2ccc(Cl)cc2)C[C@@H]1n1cc(-c2ccc(F)cc2)nn1,51*,-30,-7,-2,-6,6,64*
Cc1cc(Br)cn2c(Cc3ccccc3)c(-c3ccc(F)cc3)nc12,.,1,.,-1,1,.,.
CCOc1ccc(C(=O)NC(=S)Nc2cccc(S(=O)(=O)NC3=NCCC3)c2)cc1,51*,-4,-8,-1,5,1,57*
N#CC1=C(N)Oc2cc(Nc3ccccc3)ccc2C1c1ccncc1 (stereo not drawn),57*,-2,-6,11,-13,1,83*
CC(C)(C)OC(=O)N1CCC(c2cc(=O)n3[nH]cc(C(=O)Nc4ccc(F)c(Cl)c4)c3n2)CC1,8,10,12,0,-1,0,.
CCOC(=O)CN1C(=O)S/C(=C/c2ccc3c(c2)n(C)c(=O)n3C)C1=O,.,-8,27,1,0,-2,.
COc1ccc(-n2cc(CNC3CCN(C)CC3)c(-c3cccc(F)c3)n2)cc1,17,-5,-17,-1,-11,1,.
Cc1ccc(/C=N/NC(=O)c2cc(-c3cccnc3)nc3ccccc23)cc1,57*,-3,-5,-1,4,-2,49*
COc1ccccc1/C=C/C(=O)OCC(=O)c1c(N)n(C)c(=O)n(C)c1=O,.,-2,-24,-2,11,1,.
Cc1cccc(C(=O)N[C@H](C(=O)Nc2ncc(C)s2)C(C)C)c1,65*,-2,-31,0,3,-1,93*
Cc1cccc(C(O)c2ncc(-c3cccc(C(F)(F)F)c3)[nH]2)c1C (stereo not drawn),-25,-20,.,0,20,.,.
Cc1cccc(NC(=O)C(C)Sc2nc3ccccc3c(=O)n2CCCN2CCOCC2)c1 (stereo not drawn),53*,19,-9,0,1,-1,57*
NS(=O)(=O)c1ccc(NC(=O)COC(=O)CNC(=O)C23CC4CC(CC(C4)C2)C3)cc1,10,9,3,0,9,3,.
CCOC(=O)c1cc(-c2ccncc2)nc2c1c(C)nn2-c1ccccn1,68*,0,9,12,3,-2,43*
COc1ccc(C(=O)Nc2ccc(C(=O)Nc3cccc(C)c3)cc2)cc1,56*,1,15,0,-18,8,38
O=C1CCSC2=C1SCc1sccc12,.,.,.,0,0,.,.
COc1ccc(/C=C/CN2CCC(C(=O)NC(c3ccc(F)cc3)c3ccc4ccccc4n3)CC2)cc1 (stereo not drawn),21,-25,.,-2,0,.,.
COc1cc2c(cc1NC(=O)Nc1cccc(C)c1)oc1ccccc12,51*,-4,-15,-4,-23,0,33
SMILES,H9c2 TAG inh,Cardio protect,CRFR2-BP antag,hiPSC survival,SKN-1 block,CRFBP-R2 agonist,H9c2 TAG conf
COc1cccc(CNC(=O)CN(c2cc(C)cc(C)c2)S(=O)(=O)c2c(C)noc2C)c1,14,5,-13,-1,-15,0,.
Cc1ccc(NC(=O)CSc2nnc(C)c(=O)n2N)cc1Cl,51*,5,6,0,-5,3,44*
COC(=O)/C=C/c1ccccc1S(=O)(=O)N(Cc1ccccc1)Cc1ccco1,54*,-4,6,1,-5,3,48*
CC1(C(=O)Nc2cccc(Oc3ccccc3)c2)Cc2c(-c3ccc4c(c3)OCO4)ccnc2O1 (stereo not drawn),63*,-8,.,1,16,.,47*
COc1cccc(/C=C/C(=C2/C(=O)N(c3ccccc3)N=C2C)c2ccc(C)cc2)c1OC,112*,-6,-11,-2,7,-2,129*
C=CCn1c(N)cc(=O)nc1SC(C)C(=O)Nc1ccc(C(=O)OCC)cc1 (stereo not drawn),-6,-2,11,0,-11,2,.
CCN(C)C1CN(Cc2cn(Cc3cc(C)cc(C)c3)nn2)S(=O)(=O)C1 (stereo not drawn),.,.,.,1,6,.,.
COc1cc(OC)c2c(-c3ccccc3)cc(=O)oc2c1C(CCN1CCCC(C)C1)c1ccc2c(c1)OCO2 (stereo not drawn),69*,-18,-12,-4,11,13,51*
CCN(CC)CCNc1nc2c(c(=O)[nH]c(=O)n2C)n1CC(O)COc1ccc(Cl)cc1Cl (stereo not drawn),.,14,11,0,6,0,.
CCOc1cccc(-c2c(C(=O)N/N=C(\C)c3ccncc3)nnn2-c2nonc2N)c1,.,10,-19,0,-4,0,.
CC1Cc2ccccc2N1S(=O)(=O)c1cccc(C(=O)NCc2ccco2)c1 (stereo not drawn),-14,2,7,-4,-1,0,.
Cc1cc(=O)oc(C)c1C(=O)Nc1cccc(F)c1,51*,3,-17,0,4,5,-6
CC1(C)Cc2c(C#N)c(SCC(=O)c3ccccc3)nc(N3CCOCC3)c2CS1,51*,8,0,20*,16,2,59*
Cc1ccc2oc(=O)c(/C=C(\O)C(C)(C)C)nc2c1,4,27,5,-1,1,0,.
O=C(Nc1ncc([N+](=O)[O-])s1)c1ccc2c(c1)OCO2,.,-17,-1,0,-5,36,.
